Laboratory results: PubChem BioAssay (Tox21)
Calls of active or inactive are those of the source. Calls follow the shape of the dose curve; as a rule, active = well fitted curve in the direction sought with a large enough effect in the repeat runs; inconclusive = weak or mixed curves; inactive = flat fitted curve, though single readings scatter.

Assay: qHTS assay to test for compound auto fluorescence at 535 nm (green) in HEK293 cells (AID 720680)
Settings: green autofluorescence 485/535 nm; series mostly up to 91.3 µM
From the text: U.S. Tox21 Program National Center for Advancing Translational Sciences [NCATS] NIH Chemical Genomics Center [NCGC] U.S. Environmental Protection Agency [EPA] National Institutes of Environmental Health Sciences [NIEHS] National Toxicology Program [NTP] U.S. Food and Drug Administration [FDA] Tox21 Assay Overview: Compound auto fluorescence often interferes with screening of the compound library against various biological targets and signaling pathways. Some of these compounds may have fluorophoric properties. Such properties may interfere with the assay outputs resulting in false positives and/or negatives. To decrease such complications and ensure the compound activities are relevant in terms of biological response, the Tox21 10K compound library was screened for auto fluorescence. From the fluorophores used as reporter signals in our screening assays, the auto fluorescence equivalencies of compounds against three fluorophores have been evaluated: Triamterene, Fluorescein and Rose Bengal sodium for blue, green and red fluorescence, respectively. The fluorescence intensities were measured using Excitation/Emission wavelengths at 405/460nm, 485/535nm and 540/590nm for blue, green and red labels, respectively. This assay includes the green fluorescence data.
Tox21 Assay Protocol Summary: 2,000 HEK293 cells in 5 uL of culture medium containing 10% dialyzed FBS per well were dispensed into black wall/clear bottom 1536-well plates using a Multidrop Combi Dispenser (Thermo Scientific). The assay plates were incubated for 4-5 hr at 37C to allow cell attachment to the well bottom, followed by the transfer of 23 nL compound or DMSO vehicle by a pintool work station (Kalypsys, San Diego, CA). After the assay plates were incubated overnight at 37C and 5% CO2, fluorescence intensities in the assay plates were measured by an Envision (PerkinElmer, Shelton, CT) plate reader using three labels for measuring blue, green and red fluorescence at […] 460, 535 and 590nm respectively.
% is scaled to controls: 0 for no effect and ±100 for the full control effect.

SMILES | outcome | fluorescence, % of fluorescein
CC(=O)c1cc(C)oc1C | inactive | –
CC(C)c1ccc(C=O)cc1 | inactive | –
CCCCCC(C)O (stereo not given) | inactive | –
CC1(C)[C@H]2CC[C@](C)(C2)[C@H]1O | inactive | –
O=C(CCCCC(=O)Nc1c(I)cc(I)c(C(=O)O)c1I)Nc1c(I)cc(I)c(C(=O)O)c1I | inactive | –
Cc1c(C(=O)c2c[nH]n(C)c2=O)ccc(S(C)(=O)=O)c1C1=NOCC1 | inactive | –
COc1ccc(CCO)cc1 | inactive | –
CNCCS(=O)(=O)O | inactive | –
C=Cc1ccc(C(C)(C)C)cc1 | inactive | –
Cc1ccc(N)cc1S(=O)(=O)O | inactive | –
COC(=O)c1cccc(Cl)c1 | inactive | –
OCCN1CCOCC1 | inactive | –
C/C(CC(C)C)=N\O | inactive | –
CC(C)C1OCCN1CCOC(=O)NCCCCCCNC(=O)OCCN1CCOC1C(C)C (stereo not given) | inactive | –
CCCCCc1cccc(=O)o1 | inactive | –
CCCCCCCCCOC(=O)CCCCC(=O)OCCCCCCC | inactive | –
C#CCN[C@@H]1CCc2ccccc21 | inactive | –
CC(=O)CC(=O)Nc1ccc(C)cc1C | inactive | –
CC1=C(C(=O)O)N2C(=O)[C@@H](NC(=O)[C@H](N)c3ccccc3)[C@H]2SC1 | inactive | –
OC1OCCOC1O (stereo not given) | inactive | –

SMILES | outcome | fluorescence, % of fluorescein
CCO[Si](CC)(OCC)OCC | inactive | –
Cc1ccc2c(c1)C(=O)c1ccccc1C2=O | inactive | –
COc1ccc2c(c1)c1c3n2CCN(C)C3=NCC1 | inactive | –
Cc1c(Cl)cccc1Cl | inactive | –
CCOCCOCC | inactive | –
O=Cc1cc2ccccc2o1 | inactive | –
CC(=O)C(C)O (stereo not given) | inactive | –
N[C@@H](CSCCCO)C(=O)O | inactive | –
CC(C)Cn1cnc2c1c(=O)n(C)c(=O)n2C | inactive | –
Nc1nc(-c2ccccc2)c(Br)c(=O)[nH]1 | inactive | –
C[C@@H](O)C(=O)O | inactive | –
O=C[O][Al]([O]C=O)[O]C=O | inactive | –
CCCCCCCCCCCCCCCCCCOCCO | – | -0.0578% [at 18.6 µM] (inactive)
CC(C)NCC(O)c1ccc2ccccc2c1 (stereo not given) | inactive | –
O=C(O)CSCC(=O)NC1CCSC1=O (stereo not given) | inactive | –
COS(=O)(=O)O | inactive | –
CC12CCC(C1)C(C)(C)C2O (stereo not given) | inactive | –
O=C1OCCO1 | inactive | –
CC(=O)Nc1ccc(OC(=O)c2ccccc2OC(C)=O)cc1 | inactive | –
O=C1CCCCO1 | inactive | –
